Experimental findings from PubChem BioAssay (NCI) are described below.

About 83,000 compounds went through this panel and 20% of them were active in at least one assay; those are over-represented in the sample as a whole.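 48-hour exposure, single concentration, 96-well plates; percent growth endpoint where 0 means no net growth. Active: below 10.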 A number with no mark means an inactive call. Calls of active or inactive are those of the source.

The test system of one assay is NCI-H522 lung. Put plainly: NCI-60 one-dose screen, 48 h (100 = growth as untreated, 0 = no growth, -100 = all killed). Conditions: 10 µM unless noted.
For `COc1ccc(NC(=O)CSc2nnc(-c3cc(-c4ccccc4)nc4ccccc34)n2-c2ccccc2)cc1`, the growth was 80.1%.

As to `COc1cc(C2CC(=O)Nc3c2c(C)nn3-c2nc3ccccc3[nH]2)cc2c1OCC(=O)N2` (stereo not drawn), the growth was 71.4%.

As for `Cc1cc(Cl)nc(NCc2cc(Nc3ccnc4cc(Cl)ccc34)ccc2F)n1`, the growth is 45.1%.

For the compound `COc1ccc2c(c1)[nH]c(=O)c1c3cccnc3cn21`, the growth is 12%.

For `Cc1ccc(Cc2cnc(NC(=O)c3ccc4noc(-c5ccccc5)c4c3)s2)cc1`, the growth is 72.7%.

Turning to `CC1=CN2C(=O)C3C4=C(CCCC4)SC3N=C2CN1c1c(C)cccc1C` (stereo not drawn), the growth is 77.4%.

On to `Cc1ccc2[nH]c(=O)c3c(c2c1)OC(N)=C(C#N)C31c2cc(Br)ccc2-c2ccc(Br)cc21`, for which the growth was 74.2%.

For the compound `CS(=O)(=O)c1ccc(Nc2nc(N[C@H]3CCCC[C@H]3N)nc3cc[nH]c(=O)c23)cc1`, the growth is -37% (active).

For `O=C(NCCCNc1cc(-c2cn(-c3ccccc3)nc2-c2cccc(O)c2)ccn1)c1cccc(O)c1`, the growth is 53%.

On to `COc1ccc(C(=O)COc2ccc(/C=C3\Oc4ccccc4C3=O)cc2)cc1`, for which the growth was 63%.

Take `Cc1ccc(C2SCC(=O)N2Cc2ccccc2)cc1` (stereo not drawn): the growth was 83.6%.

For `Cc1cccc(Cc2cnc(NC(=O)/C=C/c3ccco3)s2)c1`, the growth is -12% (active).

In the case of `CN(C)CCNc1nc2ccccc2c2c1c1c(n2Cc2ccccc2)-c2ccccc2C1=O`, the growth is -69.2% (active).

Turning to `Cc1occc1-c1n[nH]c(=S)n1N1C(=O)CSC1=S`, the growth is 89.3%.

On to `Cc1cccc(NC(=O)CSc2nc3ccccc3[nH]2)c1`, for which the growth was 90.9%.

In the case of `Cc1ccccc1NC(=O)N/C(N)=N/c1nc(C)c(C)s1`, the growth was 16.3%.

As to `NNC(=O)c1nc(N)n(-c2ccc(S(N)(=O)=O)cc2)n1`, the growth is 80.3%.

`COc1cc(CCC[P+](c2ccccc2)(c2ccccc2)c2ccccc2)cc2c1OCO2`: the growth was 13.2%.

Regarding `O=C1/C(=C2/C=Nc3ccccc32)N(O)c2ccccc21`, the growth is 57.1%.

In the case of `COc1ccccc1N1C(=O)/C(=C/C2=Cc3ccccc3OC2)SC1=S`, the growth was 90%.

For `C=CCn1c(C)nc2cc(Nc3nc(Cl)nc4ccccc34)ccc21`, the growth is 97.4%.

With `COc1cc(/C=C/C(=O)c2c(C)nc3ccccc3c2C)ccc1OCCCN1CCN(C(=O)c2ccco2)CC1`, the growth is 57.7%.

On to `Cn1cc(-c2csc(-c3ccccc3)n2)c2cccnc21`, for which the growth is -24.3% [100 µM] (active).

With `N=C(N)c1ccc(-c2ccc(-c3cncc4ccccc34)s2)s1`, the growth is -69.6% (active).

Consider `CC(C)CC(NC(=O)CN(Cc1ccccc1)S(C)(=O)=O)C(=O)O` (stereo not drawn), for which the growth was 103%.

In a further assay the test system is A549/ATCC NSCLC. The assay is described as above. The settings on record: 10 µM unless noted.
Consider `Cc1ccc(Cl)cc1NC(=O)c1cc2ccccc2cc1O`, for which the growth is 13.9%.

As for `COc1ccc(NC(=O)CSc2nc(C)c(C(C)=O)n2-c2ccc([N+](=O)[O-])cc2)cc1`, the growth is 90.6%.

`O=C(NC(Cc1nnc2n(Cc3ccccc3)c(=O)c3c4c(sc3n12)CCCC4)c1ccc(Cl)cc1)c1ccccc1` (stereo not drawn): the growth was 98.9%.

For the compound `COc1cc(C2CC(=O)Nc3c2c(C)nn3-c2nc3ccccc3[nH]2)c(OC)c(OC)c1OC` (stereo not drawn), the growth is 43.2%.

With `Cn1c(-c2c(N)n(Cc3ccc(C(F)(F)F)cc3)c3nc(C#N)c(C#N)nc23)nc2ccccc21`, the growth is 12%.

`N#Cc1c(-c2ccccc2)cc(-c2ccc(Nc3nc(Nc4ccc(F)cc4)nc(Nc4ccc(F)cc4)n3)cc2)nc1N`: the growth is 86.2%.

For the compound `Cc1c(O)cc(-c2cnc(N/N=C\c3ccc(Cl)cc3)s2)c(O)c1C`, the growth was 85.1%.

On to `COc1ccc2c(c1)O/C(=C\c1cccc(OCC(=O)Nc3nc4ccccc4s3)c1)C2=O`, for which the growth is 95.8%.

On to `Cn1c2c(c3ccc(Cl)c(Cl)c31)C(C#N)C1(CCNCC1)NC2=O` (stereo not drawn), for which the growth is 31.2%.

`COc1ccc(C2=NN(C(=O)c3cc(OC)c(OC)c(OC)c3)C(c3ccc(Cl)cc3)C2)cc1OC` (stereo not drawn): the growth was 29.4%.

In the case of `CCN(CC)CCN1CC(O)=C(c2nc(-c3ccc(Cl)cc3)cs2)C1=N`, the growth is 46.8%.

Consider `C=C(C)[C@@H]1CC=C2c3sc(-c4ccc(C)cc4)nc3C[C@@H](C)[C@]2(C)C1`, for which the growth is 95.3%.

With `COC(=O)c1c2c(c[n+]([O-])c1C)C(=O)C=CC2=O`, the growth was 100%.

On to `COc1ccc(NC(=O)CSc2nnc(-c3cc(-c4ccccc4)nc4ccccc34)n2-c2ccccc2)cc1`, for which the growth was 92.4%.

Consider `COc1cc(C2CC(=O)Nc3c2c(C)nn3-c2nc3ccccc3[nH]2)cc2c1OCC(=O)N2` (stereo not drawn), for which the growth is 66.8%.

On to `Cc1cc(Cl)nc(NCc2cc(Nc3ccnc4cc(Cl)ccc34)ccc2F)n1`, for which the growth is 58.5%.

On to `COc1ccc2c(c1)[nH]c(=O)c1c3cccnc3cn21`, for which the growth was 13%.

As for `Cc1ccc(Cc2cnc(NC(=O)c3ccc4noc(-c5ccccc5)c4c3)s2)cc1`, the growth is 71.7%.

With `CC1=CN2C(=O)C3C4=C(CCCC4)SC3N=C2CN1c1c(C)cccc1C` (stereo not drawn), the growth was 82.4%.

Consider `Cc1ccc2[nH]c(=O)c3c(c2c1)OC(N)=C(C#N)C31c2cc(Br)ccc2-c2ccc(Br)cc21`, for which the growth is 53.9%.

Take `CS(=O)(=O)c1ccc(Nc2nc(N[C@H]3CCCC[C@H]3N)nc3cc[nH]c(=O)c23)cc1`: the growth was 33.6%.

In the case of `O=C(NCCCNc1cc(-c2cn(-c3ccccc3)nc2-c2cccc(O)c2)ccn1)c1cccc(O)c1`, the growth is 53.4%.

With `COc1ccc(C(=O)COc2ccc(/C=C3\Oc4ccccc4C3=O)cc2)cc1`, the growth was 99%.

`Cc1ccc(C2SCC(=O)N2Cc2ccccc2)cc1` (stereo not drawn): the growth is 102%.

Consider `Cc1cccc(Cc2cnc(NC(=O)/C=C/c3ccco3)s2)c1`, for which the growth was 20%.

Regarding `CN(C)CCNc1nc2ccccc2c2c1c1c(n2Cc2ccccc2)-c2ccccc2C1=O`, the growth is -73% (active).

Turning to `Cc1occc1-c1n[nH]c(=S)n1N1C(=O)CSC1=S`, the growth was 103%.

On to `Cc1cccc(NC(=O)CSc2nc3ccccc3[nH]2)c1`, for which the growth was 101%.

On to `Cc1ccccc1NC(=O)N/C(N)=N/c1nc(C)c(C)s1`, for which the growth is 40.2%.

In the case of `NNC(=O)c1nc(N)n(-c2ccc(S(N)(=O)=O)cc2)n1`, the growth was 97.1%.

For `COc1cc(CCC[P+](c2ccccc2)(c2ccccc2)c2ccccc2)cc2c1OCO2`, the growth is 73.2%.

With `O=C1/C(=C2/C=Nc3ccccc32)N(O)c2ccccc21`, the growth was 94.2%.

As to `COc1ccccc1N1C(=O)/C(=C/C2=Cc3ccccc3OC2)SC1=S`, the growth is 95.7%.

As for `C=CCn1c(C)nc2cc(Nc3nc(Cl)nc4ccccc34)ccc21`, the growth is 81.4%.

With `COc1cc(/C=C/C(=O)c2c(C)nc3ccccc3c2C)ccc1OCCCN1CCN(C(=O)c2ccco2)CC1`, the growth was 79%.

For the compound `Cn1cc(-c2csc(-c3ccccc3)n2)c2cccnc21`, the growth was -12.8% [100 µM] (active).

Turning to `N=C(N)c1ccc(-c2ccc(-c3cncc4ccccc34)s2)s1`, the growth is -85.8% (active).

In the case of `CC(C)CC(NC(=O)CN(Cc1ccccc1)S(C)(=O)=O)C(=O)O` (stereo not drawn), the growth was 96.5%.
